Measurements: PubChem BioAssay AID493248 (Broad Institute, 2011)
The campaign covered roughly 2,300 compounds. About 1,400 (61%) were called active. Roughly 7% stayed inconclusive and do not appear here. The rule behind the calls is not given here. So high a share suggests a set chosen from earlier hits. Not all results are given here. Potency and affinity values are given separately.

Each compound was assayed against FAD-linked sulfhydryl oxidase ALR (Homo sapiens) (UniProt P55789) (assay: ALR-catalysed DTT oxidation blockers – biochemical, H2O2 detection, luminescence, cherry-pick, dose response (AID 493248)). Details: purified ALR, H2O2 HRP-luminol luminescence; at 10 µM (top of the series).
Sequence of FAD-linked sulfhydryl oxidase ALR (Homo sapiens) (P55789 whole entry, looked up): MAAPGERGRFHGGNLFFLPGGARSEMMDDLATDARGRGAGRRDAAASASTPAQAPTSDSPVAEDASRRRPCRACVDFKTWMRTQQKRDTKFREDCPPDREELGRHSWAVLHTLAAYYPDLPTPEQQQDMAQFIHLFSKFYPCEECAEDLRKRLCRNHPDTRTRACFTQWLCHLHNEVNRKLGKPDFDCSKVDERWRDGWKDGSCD
With Cn1ccnc1SCc1cn2ccccc2n1 the activity change, negative = inhibition was -1.35%. For O=C(c1cc(-c2ccc(O)cc2)on1)N1CCN(c2ccccc2)CC1, the activity change, negative = inhibition was 418%. With S=c1[nH]ncn1NCc1ccc(Cl)cc1Cl the activity change, negative = inhibition was -23.3%. Cc1cc(-c2n[nH]c(=S)n2/N=C/c2cccc([N+](=O)[O-])c2)n[nH]1 was tested, and the activity change, negative = inhibition was -55.9%. COc1cc(/C=C2\SC(=S)N(NC(=O)c3cccnc3)C2=O)ccc1O gave an activity change, negative = inhibition of -97.7%. With Cc1nnc(Nc2ccc3c(c2)OCO3)c2ccccc12 the activity change, negative = inhibition was 20.5%. Cc1csc2nc(CSc3ccc(Cl)cc3)cn12 gave an activity change, negative = inhibition of -28.1%. c1ccc(Nc2c(-c3ccco3)nc3ccccn23)cc1 gave an activity change, negative = inhibition of -67%. COc1ccc(-n2c(-c3ccc(OC)c(OC)c3)n[nH]c2=S)cc1 was tested, and the activity change, negative = inhibition was -27%. Compound CCN1CC(c2ccccc2)C(c2ccc(Cl)cc2)=N1 (stereo unspecified) has an activity change, negative = inhibition of -26.4%. O=C(Nc1cccs1)Nc1ccccc1Cl showed an activity change, negative = inhibition of -59.6%. Compound CN1c2ccccc2Sc2cc(N)ccc21 has an activity change, negative = inhibition of -71%. In the case of O=C(O)C1C(c2ccccc2)C(C(=O)Oc2ccc(O)cc2)C1c1ccccc1 (stereo unspecified), the activity change, negative = inhibition is reported as -97.2%. CN(C)c1ccc(/C=N/OC(=O)Nc2ccccc2)cc1 was tested, and the activity change, negative = inhibition was -22.3%. Work on CCCCN1C2=NC(c3ccccc3)CN2c2ccccc21 (stereo unspecified) yielded an activity change, negative = inhibition of -14%. Fc1ccc(CN2C3=NCCN3c3ccccc32)cc1 was tested, and the activity change, negative = inhibition was -38.3%. Compound COc1cc(NC(=O)CN2C(=O)C(c3ccccc3)=NC2(C)C)cc(OC)c1 has an activity change, negative = inhibition of -10%. For CCN(CC)S(=O)(=O)c1ccc(NC(=O)c2c(-c3ccccc3)noc2C)cc1, the activity change, negative = inhibition was -1.33%. COc1cc(/C=N\NC(=O)c2ccc(Cn3cc(Br)c([N+](=O)[O-])n3)o2)cc(OC)c1O was tested, and the activity change, negative = inhibition was -36.4%. Work on COc1ccc(CN2C(=O)C3C4C=CC(C4)C3C2=O)cc1 (stereo unspecified) yielded an activity change, negative = inhibition of 24.9%. Work on CC(C)CC1(C(=O)O)NC(c2ccccc2O)C2C(=O)N(C(C)C)C(=O)C21 (stereo unspecified) yielded an activity change, negative = inhibition of -7.77%. COc1ccc(CNc2ccccc2)cc1Br was tested, and the activity change, negative = inhibition was -3.19%. For COc1ccc(NCc2ccc3c(c2)OCO3)cc1Cl, the activity change, negative = inhibition was -12.5%. CCN(CC)c1ccc(NC(=O)CN2C(=O)CSc3ncccc32)c(C)c1 was tested, and the activity change, negative = inhibition was -11.2%. Cc1cc2nc3ccc(N(C)C)cc3nc2cc1N was tested, and the activity change, negative = inhibition was -98.1%. Work on CC1C/C(=N/NC(=O)c2cccc(F)c2)c2ccc(O)cc2C1 (stereo unspecified) yielded an activity change, negative = inhibition of -63.8%. For CNC(=O)CN1C(=O)c2ccccc2S1(=O)=O, the activity change, negative = inhibition was 14%. CCN1CCn2c3c(c4cc(C)ccc42)CCCC31 (stereo unspecified) was tested, and the activity change, negative = inhibition was 32.6%. COc1ccc(-c2csc(Cc3nnc4n3CCCCC4)n2)cc1OC showed an activity change, negative = inhibition of -2.63%. CCc1oc2ccccc2c1C(=O)c1cc(Br)c(O)c(Br)c1 was tested, and the activity change, negative = inhibition was -16.5%. In the case of Cc1cccc(NNC(=O)C(=O)NNc2cccc(C)c2)c1, the activity change, negative = inhibition is reported as -2.1%. COC(=O)c1c(N)sc2c1CC(C)(C)OC2 gave an activity change, negative = inhibition of 0.616%. Cc1ccc(N(C)S(=O)(=O)c2cccc(C(=O)Nc3nnc(C4CC4)s3)c2)cc1 gave an activity change, negative = inhibition of 41.9%. Compound Cc1cc(C)cc(N(CC(=O)NCc2ccco2)S(=O)(=O)c2c(C)noc2C)c1 has an activity change, negative = inhibition of -11.1%. Work on CCSc1nnc(NC(=O)C2CCCN(S(=O)(=O)c3cnc[nH]3)C2)s1 (stereo unspecified) yielded an activity change, negative = inhibition of 4.79%. Cc1cc(C(=O)Nc2nc3c(C)cccc3s2)c(C)o1 gave an activity change, negative = inhibition of -29%. In the case of COc1cccc(CNc2nc3ccccc3n2CCN2CCCCC2)c1, the activity change, negative = inhibition is reported as 73.7%. Work on Cc1[nH]oc(=O)c1N=Nc1c(Cl)cccc1Cl yielded an activity change, negative = inhibition of -48.5%. Compound O=S(=O)(c1cccs1)n1cnc2ccccc21 has an activity change, negative = inhibition of -2.54%. Cc1cc(Cc2ccc(N)c(C)c2)ccc1N was tested, and the activity change, negative = inhibition was 12.8%. For C=CCSc1nnc2c(n1)OC(c1ccco1)Nc1ccccc1-2 (stereo unspecified), the activity change, negative = inhibition was -91.3%. COC(=O)c1ccn(CC(=O)NC2CCCCC2)n1 gave an activity change, negative = inhibition of -5.32%. Compound COc1cc(C(=S)NC2CCCCC2)ccc1O has an activity change, negative = inhibition of 99.8%. For CSc1nnc(-c2ccncc2)n1CCCN1CCCC1=O, the activity change, negative = inhibition was 69.3%. Cc1cc(C(=O)CN2C(=O)CCC2=O)c(C)n1Cc1ccccc1 gave an activity change, negative = inhibition of -73.3%. For CS(=O)(=O)N(CC(=O)NCc1ccccn1)Cc1ccc(Cl)cc1, the activity change, negative = inhibition was 128%. With N#CCC(=O)Nc1ccc(C(=O)NCCc2c[nH]c3ccccc23)cc1 the activity change, negative = inhibition was -21.6%. COC(=O)[C@@H](N)Cc1ccc(O)c(O)c1 was tested, and the activity change, negative = inhibition was -110%. With Cc1cccn2cc(CNc3ccccc3)nc12 the activity change, negative = inhibition was -7.4%. With CC(=O)Nc1cccc(NC(=O)c2cccc(-c3ccc(O)cc3)c2)c1 the activity change, negative = inhibition was 64.6%. For Cc1cc(C)n2nc(C(=O)N/N=C/c3ccc(O)cc3)nc2n1, the activity change, negative = inhibition was -107%. Work on COc1cc(/C=N/N2C(=O)C3C4C=CC(CC4)C3C2=O)ccc1O (stereo unspecified) yielded an activity change, negative = inhibition of -104%. S=c1[nH]nc(C2CCCCC2)n1/N=C/c1cccs1 gave an activity change, negative = inhibition of -12.9%. Compound Nc1nnnn1/N=C/c1ccc(O)cc1 has an activity change, negative = inhibition of -84.1%. For CC(=O)c1cc(CC=C(C)C)c(O)cc1O, the activity change, negative = inhibition was 11.5%. O=C(Nc1nnc(-c2ccco2)o1)c1cccc(Cl)c1 gave an activity change, negative = inhibition of -18.4%. Work on Cc1cccc(C(=O)Nc2onc(C)c2C#N)c1 yielded an activity change, negative = inhibition of -51.1%. Compound Cc1[nH]nc(-c2ccc(O)cc2O)c1-c1nc2ccccc2s1 has an activity change, negative = inhibition of 368%. CC(C)c1ccc(NC2CCCN(C(=O)CCN3CCCC3=O)C2)cc1 (stereo unspecified) was tested, and the activity change, negative = inhibition was -61%. COc1ccc(NC2CCCN(C(=O)Cn3ccc(C)n3)C2)cc1OC (stereo unspecified) showed an activity change, negative = inhibition of 108%. For O=C(CCc1ccncc1)N1CCCC(Nc2ccc(F)c(F)c2)C1 (stereo unspecified), the activity change, negative = inhibition was -11.3%.
